CYP2C9 activ – human CYP2C9 activators, primary screen, biochemical, luminescence; AID 1024, 2008; 96,000 compounds, 1.4% hits; activation factor at 5 µM; recombinant CYP2C9, luciferin-H conversion; hits give high values; factor 1 = untreated enzyme, 0 = blocked; Cytochrome P450 2C9 (Homo sapiens), P11712;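 active = activation factor of 2 or more for CYP2C9 at a 5 µM dose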;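 note: 0 = sulfaphenazole-blocked wells and 1 = vehicle-only wells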
CYP2C9 inhib – blockers of cytochrome P450 2C9 activity – biochemical, luminescence, ADME assay, primary screen; inhibition, % at 5 µM; CYP2C9 Supersomes, luciferin-H conversion; 96,000 compounds, 20% hits; AID 777, 2007;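 active = blocking of liver enzyme CYP2C9 beyond about 50% at 5 µM, limit read from the data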
CYP2C19 inhib – blockers of cytochrome P450 2C19 activity – biochemical, luminescence, ADME assay, primary screen. inhibition, % at 5 µM. CYP2C19 Supersomes, luciferin-H EGE luminescence, 30 min. AID 778, 2007. 96,000 compounds, 21% hits;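 active = CYP2C19 inhibition above a set limit at 5 µM in the primary screen, cut at about 50% in these data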;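 note: plate controls were negative control wells for no effect and 2.5 mM tranylcypromine positive control for full effect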
PLAP activator – PLAP enzyme activators, biochemical, luminescence, HTS. activation fold at 20 µM. purified PLAP enzyme, luminescent substrate read-out; hits give high values. 96,000 compounds, 1.2% hits. AID 696, 2007; in the data active = activation fold above about 2
Target sequence (P05187 whole entry, looked up): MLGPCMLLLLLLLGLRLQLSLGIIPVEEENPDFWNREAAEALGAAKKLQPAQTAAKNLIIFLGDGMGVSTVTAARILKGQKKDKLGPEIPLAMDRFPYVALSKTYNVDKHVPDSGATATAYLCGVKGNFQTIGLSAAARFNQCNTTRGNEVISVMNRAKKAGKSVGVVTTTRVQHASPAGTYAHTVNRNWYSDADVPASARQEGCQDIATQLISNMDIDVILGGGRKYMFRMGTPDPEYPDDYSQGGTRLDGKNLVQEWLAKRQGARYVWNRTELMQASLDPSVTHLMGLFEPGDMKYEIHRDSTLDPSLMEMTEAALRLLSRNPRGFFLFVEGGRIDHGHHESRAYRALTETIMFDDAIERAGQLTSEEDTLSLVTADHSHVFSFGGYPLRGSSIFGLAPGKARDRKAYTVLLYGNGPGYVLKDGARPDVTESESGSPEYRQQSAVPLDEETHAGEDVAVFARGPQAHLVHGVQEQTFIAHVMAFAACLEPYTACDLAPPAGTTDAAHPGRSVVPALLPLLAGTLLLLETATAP
CYP2C19 act – human CYP2C19 activators, primary screen, biochemical, luminescence; Cytochrome P450 2C19 (Homo sapiens), P33261; recombinant CYP2C19, luciferin-H EGE luminescence; hits give high values; 0 = fully inhibited enzyme, 1 = untreated enzyme; activation factor at 5 µM; 96,000 tested, under 10 active; AID 1025, 2008;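 active = activation factor of at least 2 at 5 µM in the primary screen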;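 note: 0 = wells with 2.5 mM tranylcypromine and 1 = vehicle-only wells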
* = called active by the depositor; . = no result shown. An excerpt weighted towards active compounds, which were near 31% of everything screened.

SMILES | CYP2C9 activ | CYP2C9 inhib | CYP2C19 inhib | PLAP activator | CYP2C19 act
COc1ccc(S(=O)(=O)N2CC3CCCN3c3cc(C(F)(F)F)ccc32)cc1 (centres undefined) | 1.3 | -30 | 92* | 0.8 | 0.1
Cc1cccc2cc(COC(=O)COc3ccccc3)c(=O)[nH]c12 | 1.1 | -12 | -11 | 1 | 1.1
CC1CCCCN1CCNS(=O)(=O)c1ccc2c(c1)oc(=O)n2C (centres undefined) | 1.2 | -18 | -23 | 0.9 | 1.2
Cc1sc2nc(CN(CCc3ccccc3)C(=O)c3ccco3)[nH]c(=O)c2c1C | 0.8 | 21 | 1 | 1.1 | 1
CC(NC(=O)c1nn(C)c(=O)c2ccccc12)c1ccc(F)cc1 (centres undefined) | 0.4 | 64* | 43 | 1.7 | 0.6
COc1ccc(OC)c(NC(=O)c2cc3ccccc3o2)c1 | 1.5 | -52 | 4 | 0.9 | 1
O=P(c1ccccc1)(c1ccccc1)C(c1ccco1)N1CCOCC1 (centres undefined) | 1 | 3 | 11 | 1.1 | 0.9
CN1C(=O)c2cccc(NC(=O)C3CCCCC3)c2C1=O | 0.6 | 43 | 74* | 1 | 0.3
Cc1ccnc(Sc2nc3c(c(=O)[nH]c(=O)n3C)n2CCCc2ccccc2)n1 | 0.6 | 40 | 26 | 1.6 | 0.7
CCn1nc(NC(=O)c2cccnc2)c2cc3ccccc3nc21 | 0.4 | 62* | 32 | 0.9 | 0.7
COCCN(CCOC)S(=O)(=O)c1ccc(C(=O)Nc2nc(-c3ccncc3)cs2)cc1 | 0.3 | 69* | 56* | 1.1 | 0.4
CCCCNCc1cc(Br)c(OCc2cccs2)c(OC)c1 | 1.1 | -5 | 65* | 1.5 | 0.4
Cc1nc(C(=O)Nc2cc(Cl)ccc2Cl)nn1-c1cc(OC(C)C)c(Cl)cc1Cl | 0.1 | 87* | 20 | 1 | 0.8
COC(=O)CN1C(=O)S/C(=C/c2cc(C)n(C)c2C)C1=O | 0.5 | 51* | 23 | 1 | 0.8
CC1=C(C(=O)N2CCCCC2)C(c2cccs2)C2=C(CCCC2=O)N1 (centres undefined) | 1 | 4 | 5 | 1.4 | 1
N#CC1=C2SCN(c3ccccc3)CN2C(=O)CC1c1ccccc1Cl (centres undefined) | 0.4 | 61* | 27 | 1 | 0.7
CCOC(=O)C1=C(C)NC(=O)NC1c1cccc(O)c1 (centres undefined) | 0.9 | 6 | 3 | 1 | 1
COc1ccc(C)cc1NC(=O)c1cc2ccccc2cc1OCC(=O)NCc1ccco1 | 0.5 | 47 | 15 | 0.8 | 0.9
Cc1cccc(NC(=O)NCC(F)(F)F)n1 | 0.9 | 11 | -9 | 0.9 | 1.1
COc1ccccc1N1CCN(C(=O)Nc2cccc(C)c2)CC1 | 1.3 | -30 | 21 | 1.1 | 0.8
O=C(NC1CCCC1)C(c1cccs1)N(C(=O)c1ccco1)c1ccc2c(c1)OCCO2 (centres undefined) | 0.2 | 78* | 80* | 1.1 | 0.2
COc1cccc(C(=O)Nc2cccc(OCC(=O)O)c2)c1 | 0.6 | 36 | 70* | 1.1 | 0.3
COc1ccc(C2C(C(=O)Nc3cc(C)on3)c3ccccc3C(=O)N2C)cc1 (centres undefined) | 0.3 | 69* | 22 | 1.1 | 0.8
CCC(C)(C)n1nnnc1C(c1ccc(OC)c(OC)c1)N1CCN(c2ccc(OC)cc2)CC1 (centres undefined) | 0.1 | 88* | 57* | 1.3 | 0.4
Cc1cc(C(=O)CSc2nncs2)c(C)n1-c1ccc2c(c1)OCO2 | 0.5 | 53* | 86* | 1 | 0.1
SMILES | CYP2C9 activ | CYP2C9 inhib | CYP2C19 inhib | PLAP activator | CYP2C19 act
CCCS(=O)(=O)N1CCCC(C(=O)N2CCN(C(=O)OCC)CC2)C1 (centres undefined) | 1 | -4 | -12 | 1 | 1.1
COc1ccc(-n2nnnc2Sc2ccc(S(=O)(=O)N3CCOCC3)cn2)cc1 | 0.7 | 28 | 12 | 0.9 | 0.9
O=C(c1cccc(OC(F)F)c1)N1CCN(c2ncccn2)CC1 | 0.3 | 68* | 48 | 1.2 | 0.5
Cc1cccc(C)c1NC(=O)CSc1nnc([C@H](C)NC(=O)OC(C)(C)C)o1 | 0.7 | 27 | 18 | 1.1 | 0.8
Cc1ccc(S(=O)(=O)Nc2ccc(S(=O)(=O)NC(C)(C)C)cc2)cc1 | 0.1 | 87* | 48 | 1.3 | 0.5
Cc1nnc(SCC(=O)NCCN2C(=O)CSC2=O)s1 | 1.1 | -6 | -1 | 0.9 | 1
NC(=O)SCC(=O)Nc1ccc(Cl)c(Cl)c1 | 0.3 | 74* | 46 | 0.8 | 0.5
O=C(CN1C(=O)c2ccccc2C1=O)Nc1ccc2c(c1)OCO2 | 0.7 | 28 | 5 | 1 | 0.9
CCOc1ccc(Br)cc1S(=O)(=O)N1CC(C)OC(C)C1 (centres undefined) | 1 | -3 | 88* | 1.4 | 0.1
CS(=O)(=O)N(CC(=O)N1CCN(c2ccc(F)cc2)CC1)c1cccc(Cl)c1 | 2.4* | -139 | 37 | 1.3 | 0.6
COc1ccc(CNC(=O)C2CCCN(S(=O)(=O)c3cc(C)ccc3OC)C2)cc1 (centres undefined) | 0.6 | 44 | 46 | 0.9 | 0.5
COCc1[nH]nc2c1C(c1ccccc1F)C(C#N)=C(N)O2 (centres undefined) | 1 | -5 | 13 | 0.9 | 0.9
COc1ccccc1NC(=O)c1ccc(S(=O)(=O)N2CCOCC2)cc1 | 3.5* | -249 | 14 | 1.5 | 0.9
CCOC(=O)c1cc2sc(C)cc2n1CC(=O)NCc1ccc(F)cc1 | 0.9 | 14 | 72* | 1 | 0.3
CCC(=O)N(Cc1cc(=O)[nH]c2ccccc12)C1CCCCC1 | 1 | 3 | -6 | 1.2 | 1.1
Cc1ccc(S(=O)(=O)NCCc2ccncc2)cc1 | 0.5 | 51* | 97* | 1 | 0
CCCC(c1nnnn1CCOC)N1CCN(c2cccc(OC)c2)CC1 (centres undefined) | 0.7 | 26 | 34 | 1 | 0.7
O=C(COC(=O)C1CC(=O)N(c2ccccc2)C1)c1ccccc1 (centres undefined) | 0.8 | 22 | 19 | 0.8 | 0.8
CCc1nc(NCc2cccnc2)c2oc3ccccc3c2n1 | 0.4 | 58* | 92* | 0.9 | 0.1
Cc1ccc(Cl)cc1Nc1nc(-c2sc(NC(=O)c3ccco3)nc2C)cs1 | 0.4 | 57* | 16 | 1 | 0.8
CCCCOc1ncnc2c1[nH]c1ccccc12 | 0.8 | 24 | 40 | 0.9 | 0.6
CCN1C(=O)c2cccc3c(S(=O)(=O)Nc4ccc(OC)cc4OC)ccc1c23 | 0 | 96* | 78* | 1.1 | 0.2
COc1cc(NS(=O)(=O)c2ccc(N/C=C(\C#N)c3nc4cc(Cl)ccc4o3)cc2)nc(OC)n1 | 0.4 | 63* | -6 | 2.1* | 1.1
COCC(=O)Nc1ccc(S(=O)(=O)Nc2cc(C)nc(C)n2)cc1 | 1 | -3 | -1 | 1.3 | 1
CCC(C)c1ccc(-c2cc(C(=O)OCC(=O)Nc3cc(C)on3)c3ccccc3n2)cc1 (centres undefined) | 0.7 | 30 | 51* | 0.3 | 0.5
O=C(Nc1cc(Cl)cc(Cl)c1)C1CCC(=O)N1Cc1ccccc1Cl (centres undefined) | 0.1 | 91* | 96* | 0.9 | 0
Cc1ccc2[nH]c(=O)c(CN(CC3CCCO3)C(=O)c3ccco3)cc2c1 (centres undefined) | 0.9 | 5 | 12 | 0.9 | 0.9
c1ccc(Cn2nnnc2CN2CCN(c3ncccn3)CC2)cc1 | 0.1 | 93* | 19 | 0.9 | 0.8
N=c1n(CCN2CCCCC2)c2ccccc2n1CC(O)c1ccc(Cl)c(Cl)c1 (centres undefined) | 0.2 | 82* | 50 | 2.1* | 0.5

Source: PubChem (Sanford-Burnham Center for Chemical Genomics)
